From PubChem BioAssay (NCI) come the findings set out here.

Compounds without any hit were thinned out: in the full panel of roughly 83,000, 20% have a hit.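 Cell lines were cultured in 96-well plates, exposed to a single compound concentration, and assessed for percent growth 48 hours later.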 A number with no mark means an inactive call. Calls of active or inactive are those of the source. The calls were made as follows: active = growth percent below 10; inactive = the rest.

Among the test systems are NCI-H23 lung; NCI-H226 lung; NCI-H322M lung; HOP-62 NSCLC; NCI-H460 lung; HOP-92 NSCLC; NCI-H522 lung; A549/ATCC NSCLC; 786-0 renal; COLO 205 colon; DU-145 prostate; K-562 leukemia; MDA-MB-231 breast; RXF 393 renal; SF-268 CNS; SF-295 CNS; SF-539 CNS; UACC-257 melanoma; M14 melanoma; MALME-3M melanoma.
Test in all cases: NCI-60 one-dose screen, 48 h (100 = growth as untreated, 0 = no growth, -100 = all killed)
What all share (conditions): 10 µM

Take `COc1cc(OC)cc(-c2n/c(=C\c3c(O)[nH]c4ccc(OC)cc34)cc3c2=Nc2ccccc2-3)c1`: the growth in the test with NCI-H23 lung is 65.8%; with NCI-H226 lung it was 92.4%; with NCI-H322M lung it was 102%; with HOP-62 NSCLC it was 99.1%; in the test with NCI-H460 lung, 12.8%; in the test with HOP-92 NSCLC, 68.6%. Also, the growth in the test with NCI-H522 lung was 108%; with A549/ATCC NSCLC, 52.1%; in the test with 786-0 renal it was 75.9%; in the test on COLO 205 colon, 86.5%; in the test with DU-145 prostate, 3.54% (active); in the test on K-562 leukemia, -9.91% (active). Also, the growth in the test on MDA-MB-231 breast is 3.25% (active); in the test on RXF 393 renal, 79.7%; in the test on SF-268 CNS, 73.6%; with SF-295 CNS, 98.4%; in the test with SF-539 CNS, 108%; with UACC-257 melanoma, 115%.

Turning to `CCN(CC)CC(O)Cc1ccc(OC)cc1` (centres undefined), the growth with NCI-H23 lung is 108%; in the test on NCI-H226 lung, 99.5%; with NCI-H322M lung, 121%; in the test on HOP-62 NSCLC it was 104%; in the test on NCI-H460 lung, 117%; with HOP-92 NSCLC, 108%. Besides, the growth was 97.8% with NCI-H522 lung; 104% with A549/ATCC NSCLC; 100% with 786-0 renal; 109% in the test with COLO 205 colon; 115% in the test on DU-145 prostate; 101% with K-562 leukemia. Also, the growth in the test on MDA-MB-231 breast is 105%; with RXF 393 renal, 106%; in the test with SF-268 CNS it was 114%; with SF-295 CNS it was 109%; in the test on SF-539 CNS, 97.4%; in the test with UACC-257 melanoma, 113%. Also, in the test on M14 melanoma, the growth was 116%.

Regarding `O=c1oc2c3ccc4cnccc4c3[nH]c2c2ccccc12`, the growth in the test on NCI-H23 lung is 65%; with NCI-H226 lung, 77.1%; with NCI-H322M lung, 78.6%; in the test on HOP-62 NSCLC, 70.8%; in the test with NCI-H460 lung, 5.33% (active); in the test on HOP-92 NSCLC it was 49.2%. Besides, the growth in the test on NCI-H522 lung was -11.5% (active); in the test with A549/ATCC NSCLC it was 0.199% (active); in the test with 786-0 renal, 12.2%; in the test with COLO 205 colon, -57.2% (active); with DU-145 prostate, 16.9%; in the test with K-562 leukemia, 21.1%. Further, the growth in the test on MALME-3M melanoma was -80.8% (active); in the test on MDA-MB-231 breast, 68.2%; in the test with SF-268 CNS, 23%; in the test with SF-295 CNS, 75.6%; in the test with SF-539 CNS, -72.1% (active); in the test on UACC-257 melanoma it was 1.25% (active). Besides, the growth in the test on M14 melanoma was 67.3%.

Consider `Nc1ccc2c(c1)Cc1cc(N)c(Cl)cc1-2`, for which the growth in the test on NCI-H23 lung was 103%; in the test with NCI-H226 lung it was 107%; in the test with NCI-H322M lung, 88.1%; with HOP-62 NSCLC it was 109%; with NCI-H460 lung, 105%; in the test on HOP-92 NSCLC, 76.4%. Also, the growth in the test with NCI-H522 lung was 92.2%; with A549/ATCC NSCLC, 88.2%; in the test with 786-0 renal it was 97.7%; with COLO 205 colon, 105%; in the test with DU-145 prostate, 119%; in the test on K-562 leukemia it was 104%. Further, the growth with MDA-MB-231 breast is 88.4%; with RXF 393 renal, 110%; in the test with SF-268 CNS, 113%; in the test with SF-295 CNS, 99.1%; in the test on SF-539 CNS it was 95.9%; in the test on UACC-257 melanoma, 94.5%.

As for `C/C(=N/NC(=O)c1sc(=S)n(C)c1N)c1cc2cc(Cl)ccc2o1`, the growth in the test on NCI-H23 lung was 97.9%; in the test on NCI-H226 lung, 102%; in the test on NCI-H322M lung, 88.1%; with HOP-62 NSCLC it was 96.5%; in the test with NCI-H460 lung, 89%; in the test on HOP-92 NSCLC, 114%. Also, the growth in the test on NCI-H522 lung is 88.6%; in the test on A549/ATCC NSCLC it was 8.04% (active); in the test with 786-0 renal, 106%; in the test on COLO 205 colon, 104%; in the test on DU-145 prostate it was 87.2%; in the test with K-562 leukemia, 72.8%. Also, the growth was 113% in the test on MALME-3M melanoma; 68.9% with MDA-MB-231 breast; 80.2% in the test on SF-268 CNS; 109% in the test on SF-295 CNS; 99.2% in the test on SF-539 CNS; 5.89% (active) in the test with UACC-257 melanoma. The growth in the test with M14 melanoma was 91.7%.

With `CC(=O)Nc1nc(C)c(C(=O)N/N=C/c2cccn2C)s1`, the growth is 96% with NCI-H23 lung; 90.7% in the test on NCI-H226 lung; 150% in the test on NCI-H322M lung; 109% with HOP-62 NSCLC; 109% with NCI-H460 lung; 56.1% in the test on HOP-92 NSCLC. For the same compound, the growth in the test with NCI-H522 lung was 86%; with A549/ATCC NSCLC, 104%; in the test with 786-0 renal, 111%; with COLO 205 colon, 125%; with DU-145 prostate, 106%; in the test with K-562 leukemia it was 54.3%. For the same compound, the growth in the test on MDA-MB-231 breast was 102%; in the test with RXF 393 renal it was 119%; with SF-268 CNS, 95.9%; in the test with SF-295 CNS, 114%; in the test with SF-539 CNS it was 103%; in the test with UACC-257 melanoma, 120%. Further, in the test on M14 melanoma, the growth is 115%.

As to `C(=C\c1nc2ccccc2s1)/c1ccc(N2CCOCC2)s1`, the growth with NCI-H23 lung was 78%; in the test with NCI-H226 lung, 89.4%; in the test on NCI-H322M lung, 79.7%; in the test with HOP-62 NSCLC it was 118%; with NCI-H460 lung it was 80.7%; in the test on HOP-92 NSCLC, 93%. For the same compound, the growth is 64.2% in the test with NCI-H522 lung; 83.3% in the test on A549/ATCC NSCLC; 82.5% in the test with 786-0 renal; 94.8% in the test on COLO 205 colon; 92.4% in the test with DU-145 prostate; 31.8% in the test on K-562 leukemia. Also, the growth in the test with MALME-3M melanoma is 103%; with MDA-MB-231 breast it was 75.5%; in the test on SF-268 CNS, 98.2%; in the test with SF-295 CNS, 69%; with SF-539 CNS it was 81.1%; in the test with UACC-257 melanoma it was 90.2%.

With `O=C(COc1ccc(Cl)cc1Cl)Oc1coc(CSc2nc3ccccc3s2)cc1=O`, the growth with NCI-H23 lung was 94.5%; in the test with NCI-H226 lung, 93.8%; with NCI-H322M lung it was 114%; with HOP-62 NSCLC, 107%; in the test with NCI-H460 lung, 101%; with HOP-92 NSCLC it was 110%. Moreover, the growth is 74.8% in the test with NCI-H522 lung; 27.8% in the test on A549/ATCC NSCLC; 113% with 786-0 renal; 114% in the test with COLO 205 colon; 106% in the test on DU-145 prostate; 83% in the test on K-562 leukemia. Further, the growth with MALME-3M melanoma was 93.4%; with MDA-MB-231 breast it was 86.8%; with SF-268 CNS it was 102%; in the test with SF-295 CNS, 105%; in the test with SF-539 CNS, 98.6%; with UACC-257 melanoma, 27.3%. Besides, the growth with M14 melanoma is 110%.
